Compound activity (PubChem)
FECH inh: human FECH heme synthesis enzyme inhibition | purified FECH, Ni-mesoporphyrin absorbance 550 nm | P22830 | hit rate 3.3% among 20,000 | AID 1671448 | calls only at 10 µM (by protocol);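 active = enzyme reaction rate more than 3 SD below the solvent-only control wells on the same plate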;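 also: lower slope than DMSO wells means FECH inhibition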
Target sequence (P22830 whole entry, looked up): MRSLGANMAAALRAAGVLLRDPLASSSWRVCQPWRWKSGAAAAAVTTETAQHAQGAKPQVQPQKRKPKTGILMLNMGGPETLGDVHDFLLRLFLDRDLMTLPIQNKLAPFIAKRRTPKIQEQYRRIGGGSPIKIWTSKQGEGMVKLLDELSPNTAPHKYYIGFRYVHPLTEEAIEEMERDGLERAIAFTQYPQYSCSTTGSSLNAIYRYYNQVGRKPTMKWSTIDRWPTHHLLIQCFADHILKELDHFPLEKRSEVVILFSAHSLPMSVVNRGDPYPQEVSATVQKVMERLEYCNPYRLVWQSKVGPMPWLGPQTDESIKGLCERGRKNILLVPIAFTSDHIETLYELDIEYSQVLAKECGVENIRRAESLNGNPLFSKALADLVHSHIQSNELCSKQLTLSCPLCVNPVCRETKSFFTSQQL
Numbers without * were called inactive; i = inactive; + = active, no number. This excerpt belongs to a sample that is enriched for hits.

SMILES | FECH inh
CCCc1cc(Sc2ccc(NC(=O)Nc3ccc(Cl)cc3)cc2)n2ncnc2n1 | i
CCCC1COCCN1Cc1cccc(C)c1O (stereo not drawn) | i
CN(Cc1ccco1)S(=O)(=O)c1ccc2c(c1)CCN2C(=O)CCC(=O)N1CCOCC1 | i
CCc1c(C)nc2ncnn2c1Sc1ccccc1NC(=O)c1ccc(F)cc1 | +
Cc1cccc(-n2c(CN3CCN(S(=O)(=O)c4ccc(Cl)cc4)CC3)nc3cccnc32)c1 | i
O=C(NCC1CCCCO1)c1cc(COc2c(F)cccc2F)on1 (stereo not drawn) | i
Cc1ccc(C2=CC(c3ccc(Cl)cc3)n3nc(NC(=O)c4ccc(F)cc4)nc3N2)cc1 (stereo not drawn) | +
CCC(=O)Nc1ccccc1Sc1c(C)c(C)nc2nc(-c3ccccc3)nn12 | +
CCCc1c(C)nc2ncnn2c1Sc1ccc(NC(=O)Nc2ccc(OC)c(OC)c2)cc1 | i
Cc1cccc(N(Cc2nc3nc(C)cc(C)n3n2)C(=O)C(C)(C)C)c1 | i
Cc1nc2nc(CN(C(=O)c3ccc(C(C)(C)C)cc3)c3ccccc3)nn2c(C)c1Cl | i
CCOC(=O)c1c(NC(=O)c2ccco2)sc2c1CCN(C(C)C)C2 | i
Cc1cc(C)n2nc(CN(C(=O)c3ccccc3)c3ccc(F)cc3)nc2n1 | i
CCc1cccc(CC)c1NS(=O)(=O)c1cc(N2C(=O)CCS2(=O)=O)ccc1OC | i
COc1ccc(N2CCN(C(=O)c3nc4ccccc4n(C)c3=O)CC2)cc1 | i
Cn1c(CNS(=O)(=O)c2ccccc2F)nc2cccnc21 | i
CC1CCN(c2ccc(NC(=O)CN3C(=O)c4ccccc4S3(=O)=O)cc2Cl)CC1 | i
Cc1ccc(C(C(=O)NCc2ccc(-c3noc(C)n3)cc2)N(C)C)cc1 (stereo not drawn) | i
CCc1cc(CN(C)C(=O)c2cnon2)on1 | i
CCc1cc(Sc2ccccc2NC(=O)c2ccc(Cl)cc2)n2nc(C)nc2n1 | i
CC(C)(C)CNC(=O)c1[nH]cnc1C(=O)NC1CCCC1 | i
Cc1cc(C)n2nc(CN(C(=O)c3cccc(Cl)c3)c3ccc(F)cc3)nc2n1 | i
Cc1cccc(C)c1NC(=O)CSCc1nc(-c2ccccc2)no1 | i
O=C(Cn1nc(N2CCN(c3ccc(F)cc3)CC2)ccc1=O)NCc1ccc(Cl)cc1 | i
COc1ccc(S(=O)(=O)NCc2nc3cccnc3n2C2CCCC2)cc1 | i
SMILES | FECH inh
CN1CC(=O)N(CC(=O)NCc2ccc(F)cc2)c2ccccc2C1=O | i
Cc1cccc(OCC(=O)Nc2cc(N3CCCS3(=O)=O)ccc2C)c1 | +
Cc1ccc(NC(=O)CN2CCCC(OCc3ccccn3)C2)cc1C (stereo not drawn) | +
Cc1ccc(S(=O)(=O)NCc2nc3cccnc3n2C2CCCC2)cc1 | +
Cc1ccc2c(c1)NC(=O)C2CC(=O)NCCN1CCCOC1=O (stereo not drawn) | i
O=c1cc(CNc2ccc(Br)cc2)nc2nc(NCc3ccc(F)cc3)[nH]n12 | i
O=C(O)CCCC(=O)Nc1nc2n(n1)C(c1ccc(Cl)cc1)C=C(c1ccc(Cl)cc1)N2 (stereo not drawn) | i
CC1(C(=O)NCCc2nc3ccccc3c(=O)[nH]2)CCCCO1 (stereo not drawn) | i
COc1ccc(NCc2nc3nc(C)c(Cc4ccc(Cl)cc4)c(=O)n3[nH]2)cc1 | +
COCc1cc(CN(C)c2cc(C(C)C)nc(C)n2)[nH]n1 | i
COc1ccc(CNc2nc3nc(CNc4ccc(C)c(C)c4)cc(=O)n3[nH]2)cc1 | i
Cc1ccccc1C(=O)Nc1ccccc1Sc1c(C)c(C)nc2nc(-c3ccccc3)nn12 | i
CCc1cccc(NC(=O)c2nc(N3CCCC3)c3oc4ccccc4c3n2)c1 | i
COc1ccc(Cl)cc1NCc1cc(=O)n2[nH]c(-c3ccc(C(C)(C)C)cc3)nc2n1 | +
CCCNC(=O)Cn1c(=O)n(CC2CCC(C(=O)N3CCCCCC3)CC2)c(=O)c2sccc21 (stereo not drawn) | i
Clc1ccc(Nc2nc(N3CCN(c4ccccc4)CC3)nc3c2cnn3-c2ccccc2)cc1 | i
Cc1cc(C)cc(C(=O)Nc2cc(C)nn2-c2ncnc3c2cnn3-c2ccc(Cl)cc2)c1 | i
Cc1cc(C)cc(-n2c(CN3CCN(S(=O)(=O)c4ccc(Cl)cc4)CC3)nc3cccnc32)c1 | i
CCc1ccc(NS(=O)(=O)c2ccc(N)c(S(N)(=O)=O)c2)cc1 | +
COc1ccccc1CN(Cc1cccnc1)C(=O)c1sc(C)nc1C | i
O=C(C1CCCN(c2ncnc3c2nc2n3CCCCC2)C1)N1CCN(c2ccccn2)CC1 (stereo not drawn) | i
CCCc1cc(=O)n2[nH]c(CNc3ccccc3OCC)nc2n1 | i
Cc1nc2ccc(CC(=O)N3CCC(O)(CO)CC3)cc2[nH]1 | i
CNC(=O)c1ccc(Cn2c(=O)c3cc(OC)c(OC)cc3n(CC(=O)Nc3ccccc3)c2=O)cc1 | i
Cc1ccc(C2=CC(c3ccc(C)cc3)n3nc(NS(=O)(=O)c4ccc(C)cc4)nc3N2)cc1 (stereo not drawn) | +
SMILES | FECH inh
O=C(CN1c2ccc(Br)cc2-c2ccccc2S1(=O)=O)N1CCc2ccccc2C1 | i
CCc1nc(C)c(C(=O)Nc2c(C)cnn2Cc2cccc(Cl)c2)o1 | i
COc1cccc(-c2[nH]ncc2C(=O)N2CCC3(CCCN(C)C3=O)C2)c1 (stereo not drawn) | i
COCCC1(C(=O)O)CCN(c2nc(-c3ccccc3)nc3ccccc23)CC1 | i
Cn1nc(-c2cccs2)cc1C(=O)N1CCC(O)(c2ccccn2)CC1 | i
CCCc1cc(Sc2ccc(NC(=O)Nc3ccc(OC)c(OC)c3)cc2)n2ncnc2n1 | i
Cc1ccc(NC(=O)c2ccc(=O)n(Cc3ccc(F)cc3)c2)c(C)c1 | i
Cc1ccc(NCc2nc3nc(C)c(Cc4ccc(Cl)cc4)c(=O)n3[nH]2)cc1 | i
CCc1ccccc1NCc1cc(=O)n2[nH]c(NCc3ccccc3Cl)nc2n1 | +
Cc1nc2ncnn2c(Sc2ccccc2NC(=O)c2ccc(Cl)cc2)c1C | i
Cc1nc2ncnn2c(Sc2ccccc2NC(=O)c2ccc(Br)cc2)c1C | i
COC(=O)c1cc2n(n1)CCN(Cc1cc3ccc(C)cc3[nH]c1=O)C2 | i
Cc1ccc(C(=O)Nc2cc(C)nn2-c2ncnc3c2cnn3-c2cccc(Cl)c2)cc1 | i
Cc1ccccc1N1C(=O)N(CC(=O)NC2CCCC2)c2ccccc2S1(=O)=O | i
Cc1cc(C)n2nc(CN(C(=O)c3ccco3)c3ccc(F)cc3)nc2n1 | +
Cc1ccc(-c2nc3cccnc3n2CCNS(C)(=O)=O)cc1 | i
Cc1ccc(C(C(=O)NCCN2CCCOC2=O)N(C)C)cc1 (stereo not drawn) | +
COCCNC(=O)C1(C)Cn2c(cc3ccsc32)C(=O)N1Cc1ccccc1OC (stereo not drawn) | i
Cc1cccc(C(C(=O)NCc2nnc3n2CCC3)N(C)C)c1 (stereo not drawn) | i
CCn1nc(C)c(C(=O)N2C[C@@H]3C4CCC(CC4)[C@@H]3C2)c1C | i
Cc1cc(C)cc(Oc2cc(SCC(=O)Nc3ccc(F)cc3Cl)ncn2)c1 | +
Cc1cccc(NC(=O)CSCc2nc(-c3ccccc3)no2)c1 | i
CCc1ccccc1NCc1cc(=O)n2[nH]c(-c3ccc(C(C)(C)C)cc3)nc2n1 | +
CCc1c(C)nc2ncnn2c1Sc1ccc(NC(=O)Nc2cc(OC)cc(OC)c2)cc1 | i
Cc1cc(C)n2nc(CN(C(=O)c3ccccc3)c3cccc(Cl)c3)nc2n1 | +
Cc1cc(C)n2nc(CN(C(=O)C3CCCCC3)c3ccc(Cl)cc3)nc2n1 | +
CSc1nc(NCCc2ccc(F)cc2)c(C#N)c(-c2ccc(Cl)cc2)n1 | i
CCCc1cc(=O)n2[nH]c(CNc3ccc(C)c(C)c3)nc2n1 | +
